# Measured values taken from PubChem BioAssay AID686979 (National Center for Advancing Translational Sciences (NCATS), 2013).
# The whole screen tested about 420,000 compounds, of which about 50,000 (12%) were called active. About 26% were inconclusive and are not listed. The list comes from a sample in which actives are over-represented; it also holds similar structures and randomly drawn compounds. Values without a mark were called inactive. The call rests on the fitted dose curve; in most records, active means well fitted inhibition curve with a large enough effect; inconclusive means small, poorly fitted or top-dose-only effect; inactive means flat fitted curve, though single readings scatter.
# Assay: qHTS for Inhibitors of human tyrosyl-DNA phosphodiesterase 1 (TDP1): qHTS in cells in presence of CPT; further: nearly all actives have a fitted effect of over 55% in size
# Conditions: chicken DT40 Tdp1-/-;hTDP1 cells + 20 nM CPT, ATP luminescence, 48 h; series mostly up to 46.2 µM; activity change, negative = growth inhibition: at the top concentration
# In short: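 Chicken DT40 Tdp1-/- cells stably complemented with human TDP1 were seeded at 400 cells/well in medium containing 20 nM camptothecin, exposed to pin-transferred compounds, and grown at 37 °C for at least 48 hr. Viability was read as ATP luminescence.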
# On the % scale 0 is the no-effect control and ±100 the full control effect; potency means the concentration at half of the fitted maximal effect.
SMILES,"activity change, negative = growth inhibition",Potency
COc1ccccc1CCCNC(=O)C1CCC(=O)N(CCN2CCOCC2)C1 (stereo not given),1.18%,–
COC(=O)c1ccc(CNC(=O)Cn2cc(C)c(=O)[nH]c2=O)cc1,0.751%,–
CCc1ccc(OC(C)C(=O)Nc2ccc(S(=O)(=O)Nc3cc(C)on3)cc2)cc1 (stereo not given),7.74%,–
CCCCn1c(N)c(N(CC(C)C)C(=O)c2cccc(S(=O)(=O)N3CC(C)OC(C)C3)c2)c(=O)[nH]c1=O (stereo not given),19.3%,–
Cc1cccn2c(=O)c3cc(C#N)c(=NC(=O)c4cccnc4)n(CC4CCCO4)c3nc12 (stereo not given),-2.32%,–
COc1cccc(-n2cc3c(c2-c2ccccc2)c(=O)n(C)c(=O)n3C)c1,–,23.1 µM (active)
Cc1nc2sccn2c(=O)c1S(=O)(=O)NCCc1ccccc1,0.103%,–
Cc1ccc(NS(=O)(=O)c2ccc3c(c2)CC(=O)N3)cc1Cl,-1.76%,–
COc1cc2[nH]c(=O)n(Cc3ccc(C(=O)NC4CCN(Cc5ccccc5)CC4)cc3)c(=O)c2cc1OC,-25.7%,–
O=C(Nc1cccc2cccnc12)c1cccc(Cl)c1,-16.5%,–
Cc1cccc(N2CCN(c3ccc(C(N)=O)cc3[N+](=O)[O-])CC2)c1C,5.49%,–
O=C(N/N=C/c1ccc([N+](=O)[O-])cc1)C(=O)N1CCCC1,-9.59%,–
Cc1ccc(-n2c(C)cc(C(=O)CSc3nnc4ccccn34)c2C)cc1,–,23.1 µM (active)
Cc1ccc(Nc2nc(Cl)c(C=O)s2)cc1,–,18.4 µM (active)
CN(C(=O)c1ccc(NC(=O)Cc2cccc(NC(=O)C3CCN(C(=O)c4ccccc4)CC3)c2)cc1)C1CC1,-1.06%,–
CCN1CCCC1CNC(=O)c1cc2cc(OC)c(OC)cc2[nH]1 (stereo not given),-12.6%,–
COc1ccc(C(=O)NCC2CCCO2)cc1S(=O)(=O)NCc1ccc(Cl)cc1 (stereo not given),-18.3%,–
COc1ccc(NC(=O)CN(C)C(=O)c2cc(C3CC3)nn2-c2ccccc2)cc1,-20.1%,–
Nc1nc(NC(=O)/C=C/c2ccccc2)nn1-c1ccccc1,-4.23%,–
CCCOC(=O)Cc1c(O)c2ccccc2[nH]c1=O,-11.3%,–
COC(=O)c1c(OCc2ccc(F)cc2)cc(=O)n2c1CCN(Cc1ccc3cccnc3c1)CC2,8.77% [at 9.04 µM],–
COC(=O)[C@@H]1C[C@H](NC(=O)c2ccccc2C(F)(F)F)CN1Cc1cccc(O)c1,9.61% [at 9.04 µM],–

SMILES,"activity change, negative = growth inhibition",Potency
O=C(NC1CC(=O)N(c2ccc(F)cc2)C1)C1CCCCC1 (stereo not given),8.8%,–
COc1ccc(-c2nnc(SCC(=O)NC3CCCCC3)o2)cc1OC,–,20.6 µM (active)
CCCC1OC23CCCCC2C(C#N)(C#N)C1(C#N)C(=N)O3 (stereo not given),–,5.8 µM (active)
CC(C)CCN1CCN(Cc2ccc(C(F)(F)F)cc2)CC1CCO (stereo not given),-29.5%,–
CCC(=O)OCCNc1nc(-c2ccccc2)nc2ccccc12,-7.36%,–
CN(Cc1ccc(C(F)(F)F)cc1)C(=O)[C@H]1O[C@@H](n2cnc3c(N)ncnc32)[C@H](O)[C@@H]1O,-2.52%,–
O=S(=O)(c1cccc(-c2cn3ccccc3n2)c1)N1CCCC1,-20.9%,–
COCc1cc(C)nc2sc(C(=O)NC3CCCCC3)c(N)c12,-21.3%,–
Cc1ccc(NC(=O)CSc2sc3c(O)cc(=O)[nH]c3c2C#N)cc1C,-2.41%,–
COc1ccc(NC(=O)CN(C)C(=O)c2ccc(COc3ccccc3)o2)cc1,-8.01%,–
CCOc1cc(/C=C2/C(=N)N3OC(C)=CC3=NC2=O)ccc1OC,0.826%,–
CC(=O)c1ccc(Oc2cc(C)nc(-n3nc(C)cc3C)n2)cc1,–,0.731 µM (active)
COc1ccc(S(=O)(=O)NC(=O)C2(C)CCN2C(=O)c2ccccc2CCc2ccccc2)cc1 (stereo not given),3.04%,–
CC(OC(=O)CN1C(=O)COc2ccccc21)C(=O)NCc1ccc(F)cc1 (stereo not given),-15.2%,–
S=c1[nH]nc(-c2ccc(Cl)cc2)n1CC1CCCO1 (stereo not given),-28.6%,–
CCOC(=O)COc1ccc(Cl)cc1C1NC(=O)NC(C)=C1C(C)=O (stereo not given),-12%,–
Cc1ccc(C(C[N+](=O)[O-])c2c(C)cc3ccccn23)cc1 (stereo not given),–,10.3 µM (active)
Cc1ccc(-c2cc(C(=O)Nc3nn[nH]n3)c3ccccc3n2)c(C)c1,10.7%,–
O=C1NC(c2cccc(Cl)c2)Nc2ccccc21 (stereo not given),–,13 µM (active)
O=C(COc1ccccc1)Nc1cc2c3c(c1)CC(=O)N3CCC2,-29.3%,–
C[C@H](CO)N1C[C@H](C)[C@H](CN(C)C(=O)Nc2ccc3c(c2)OCO3)Oc2ncc(Br)cc2C1=O,5.22%,–
COc1cccc(C(=O)Oc2cc(C)[nH]c(=O)c2[N+](=O)[O-])c1,0.282%,–

SMILES,"activity change, negative = growth inhibition",Potency
CC(C#N)(NC(=O)CN1CCN(S(=O)(=O)c2cc(C(F)(F)F)ccc2Cl)CC1)C1CC1 (stereo not given),-37.5%,–
CCS(=O)(=O)c1ccc2c(c1)N(S(=O)(=O)c1ccccc1)CC(C(=O)O)O2 (stereo not given),4.61%,–
CC(=O)c1ccc(N2CCN(CC(=O)Nc3ccccc3N3CCOCC3)CC2)cc1,–,14.6 µM (active)
CSc1ccc(S(=O)(=O)NCC(=O)OCC(=O)NC2(C#N)CCCCC2)cc1[N+](=O)[O-],-3.09%,–
Cc1ccc(C(=O)N/C(=C\c2cn(C)c3ccccc23)C(=O)N2CCN(C)CC2)cc1,-15.1%,–
CCN(C(=O)CSc1ncnc2sccc12)c1c(N)n(Cc2ccccc2)c(=O)[nH]c1=O,9.86%,–
COCCN(Cc1cc2cc3c(cc2nc1Cl)OCO3)C(=O)c1cccc(C)c1,–,7.31 µM (active)
CCOC1CS(=O)(=O)CC1OCC (stereo not given),-5.04%,–
O=C(NCc1cccnc1)C12CC3CC(CC(C3)C1)C2,-4.95%,–
CC1CCCC(C)N1C(=O)COC(=O)COc1ccccc1C#N (stereo not given),10%,–
CCCCNc1nc2c(c(=O)n(C)c(=O)n2C)n1Cc1cccc(OC)c1,–,2.91 µM (active)
COc1ccc(OC)c(/C(C)=N\NC(=O)c2cc3cc(Cl)ccc3n2C)c1,–,5.8 µM (active)
COc1ccc(C(=O)NC2CC(C)(C)NC(C)(C)C2)cc1OC,1.23%,–
Cc1[nH]c(C)c(S(=O)(=O)N2CCN(c3cccc(C(F)(F)F)c3)CC2)c1C(=O)N1CCCCC1,–,14.6 µM (active)
CN(C)S(=O)(=O)c1ccc(C(=O)NCCN=C2NS(=O)(=O)c3ccccc32)cc1,–,inactive
Cc1ccc(N=Nc2c(C)[nH]n(-c3ccccc3)c2=O)cc1,-17.8%,–
Cc1ccc2nc(-c3ccncc3)cc(C(=O)Nc3ccncc3)c2c1,–,13 µM (active)
CCOC(=O)Cc1cccc(-c2cc(CCCCCCc3ccc(O[C@H]4O[C@H](COC(C)=O)[C@@H](OC(C)=O)[C@H](OC(C)=O)[C@@H]4OC(C)=O)c(-c4cccc(CC(=O)OCC)c4)c3)ccc2O[C@H]2O[C@H](COC(C)=O)[C@@H](OC(C)=O)[C@H](OC(C)=O)[C@@H]2OC(C)=O)c1,-10.5%,–
COc1cc(CC(=O)N2CCC(n3nccc3NC(=O)C3CC3)CC2)cc(OC)c1OC,-0.897%,–
CCCNC(=O)NC(=O)COC(=O)CC(NC(N)=O)c1ccc(Cl)cc1 (stereo not given),-6.82%,–
C/C(=N\NC(=O)c1cccc([N+](=O)[O-])c1)c1cccnc1,3.86%,–
